# Data reported in PubChem BioAssay (NCI).
# Compounds without any hit were thinned out: in the full panel of roughly 83,000, 20% have a hit.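 In brief: 96-well plates, 48 h treatment, single concentration, percent growth endpoint.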 A number with no mark means an inactive call. Activity calls are given as the source filed them. The calls were made as follows: active = growth percent below 10; inactive = the rest.
# What was measured:
# Experiment in all cases: NCI-60 one-dose screen, 48 h (100 = growth as untreated, 0 = no growth, -100 = all killed)
# Details in all cases: 10 µM
# SK-MEL-2 melanoma = system: SK-MEL-2 melanoma
# SN12C renal = system: SN12C renal
# UO-31 renal = system: UO-31 renal
# TK-10 renal = system: TK-10 renal
# ACHN renal = system: ACHN renal
# CAKI-1 renal = system: CAKI-1 renal
# A498 renal = system: A498 renal
# CCRF-CEM leukemia = system: CCRF-CEM leukemia
# MOLT-4 leukemia = system: MOLT-4 leukemia
# SR leukemia = system: SR leukemia
# RPMI-8226 leukemia = system: RPMI-8226 leukemia
# OVCAR-8 ovarian = system: OVCAR-8 ovarian
# OVCAR-5 ovarian = system: OVCAR-5 ovarian
# OVCAR-4 ovarian = system: OVCAR-4 ovarian
# SK-OV-3 ovarian = system: SK-OV-3 ovarian
# IGROV1 ovarian = system: IGROV1 ovarian
# OVCAR-3 ovarian = system: OVCAR-3 ovarian
# HS 578T breast = system: HS 578T breast
# NCI/ADR-RES ovarian = system: NCI/ADR-RES ovarian
Structure (SMILES),growth (SK-MEL-2 melanoma),growth (SN12C renal),growth (UO-31 renal),growth (TK-10 renal),growth (ACHN renal),growth (CAKI-1 renal),growth (A498 renal),growth (CCRF-CEM leukemia),growth (MOLT-4 leukemia),growth (SR leukemia),growth (RPMI-8226 leukemia),growth (OVCAR-8 ovarian),growth (OVCAR-5 ovarian),growth (OVCAR-4 ovarian),growth (SK-OV-3 ovarian),growth (IGROV1 ovarian),growth (OVCAR-3 ovarian),growth (HS 578T breast),growth (NCI/ADR-RES ovarian)
CCN1CCN(c2nc(NNC(=O)c3cccc(OC)c3)nc(N3CCN(C(c4ccccc4)c4ccccc4)CC3)n2)CC1,75%,61%,27.5%,79.7%,56.1%,42.2%,75.3%,48.9%,23.8%,-11.8% (active),5.26% (active),65%,101%,62.4%,76.1%,58.5%,72.6%,64.3%,76.2%
CCOC(=O)c1sc(Nc2ncccn2)nc1-c1ccccn1,60.4%,92%,62.4%,102%,88.4%,57.2%,90.2%,46.2%,73.1%,62.7%,92%,85.7%,–,42%,76.4%,87.4%,82.3%,105%,68.6%
Cc1ccc([P+](Cc2ccccc2)(c2ccccc2)c2ccccc2)cc1,-29.1% (active),19.3%,68.7%,12.3%,60.6%,76.7%,23%,13.6%,6.83% (active),-11.9% (active),-32.1% (active),3.59% (active),31.7%,3.46% (active),21.3%,0.953% (active),19.2%,–,101%
Cc1cc(Nc2cccc(F)c2)nc(NCc2ccccc2)n1,19.8%,16.7%,20.7%,35.7%,17.1%,24.1%,24.4%,12.8%,22.5%,23%,-3.16% (active),19.2%,–,15.9%,80.6%,27.1%,0.169% (active),68.4%,11%
COc1cccc2c1C(=O)c1c(O)c3c(c(O)c1C2=O)C[C@@](O)(C(=O)COC(=O)c1ccccc1)C[C@@H]3OC1CC(N)C(O)C(C)O1 (some centres undefined),-92% (active),-86% (active),-93.1% (active),-79.8% (active),-95.6% (active),-89.3% (active),-66.2% (active),-54% (active),-66% (active),-43.7% (active),-66.4% (active),-77.3% (active),–,-87.9% (active),-72.8% (active),-75.2% (active),-93.6% (active),-41.6% (active),22.5%
Cc1ccc(S(=O)(=O)Nc2cccc3[nH]c(C(F)(F)F)nc23)cc1,2.59% (active),47.8%,45.1%,36.7%,49.8%,25.9%,13.7%,13.6%,31.7%,10.8%,-3.69% (active),31%,–,36%,4.74% (active),51.4%,4.74% (active),24.4%,4.81% (active)
C[n+]1c(/C=C/c2c[nH]c3ccccc23)ccc2ccccc21,83.9%,64.4%,60.5%,89.6%,77.1%,88.8%,54.5%,43.4%,9.37% (active),18.2%,40.7%,39.7%,–,54.8%,64.6%,72.4%,68.1%,–,100%
O=C(Nc1cccc(-c2nc3ccccc3[nH]2)c1)c1cccc(NC(=O)c2ccco2)c1,101%,79.1%,73.2%,91.6%,86%,77.6%,83.6%,68.3%,86.4%,23.5%,69.2%,87.2%,93.8%,80%,102%,86.2%,98.3%,–,84.9%
